AMA1 RON2 block = AMA1-RON2 (P. falciparum) interaction inhibition; AlphaScreen AMA1-biotinylated RON2 peptide binding; Potency, µM (titrated, usually from 58.2 µM), inactives show at the highest dose activity change, negative = inhibition, actives largely listed as inhibitors; 0.2% of 360,000 active; AID 720542;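 also: 0% = vehicle wells and -100% = peptide control; nearly all actives have a fitted effect of over 45% in size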
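AMA1 (3D7) with his tag at 25 nM final met compounds first, then biotinylated RON2 peptide at 25 nM; detection used donor plus acceptor beads, 10 µg/mL apiece, read by AlphaScreen after 30 min at room temperature.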
Pf growth 96h = inhibits malaria parasite growth, 96 h; P. falciparum luciferase reporter growth, 96 h; Potency, µM (highest dose often 28.7 µM), for the others: at the highest dose activity change, negative = inhibition, most hits filed as inhibitors; 6.9% of 320,000 active; AID 504834
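Delayed-death screen, second-generation endpoint: infected erythrocytes, 2% hematocrit, 0.05% parasitemia final; 96 hours at 37 C, 5% CO2; luciferase detection reagent; luminescence decrease equals reduced growth.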
Pf growth 48h = P. falciparum growth inhibition at 48 hours (one generation); P. falciparum luciferase growth in erythrocytes, 48 h; 5.9% of 310,000 active; Potency, µM (series often up to 28.7 µM), inactives show at the highest dose activity change, negative = inhibition, actives largely listed as inhibitors
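Read-out is firefly luciferase luminescence from an integrated reporter in P. falciparum, so falling signal marks reduced parasite growth. Infected erythrocytes were at 2% hematocrit and 0.1% parasitemia (final) in Albumax-supplemented RPMI 1640.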
VACV Venus inh = inhibitors of vaccinia virus (Venus reporter); Vaccinia virus Venus reporter expression, fluorescence; 0.46% of 330,000 active; AID 720580; Potency, µM (top dose mostly 36.5 µM), without a hit: top-dose activity change, negative = inhibition, actives largely listed as inhibitors; calls by dose curve; tested in A549 cells; also: nearly all actives have a fitted effect of over 30% in size
Vaccinia mCherry = vaccinia inhibition (mCherry reporter); Vaccinia virus mCherry reporter infection, fluorescence; 0.63% of 310,000 active; Potency, µM (series often up to 36.5 µM), for the others: top-dose activity change, negative = inhibition, actives largely listed as inhibitors; calls by dose curve; tested in A549 cells; also: nearly all actives have a fitted effect of over 35% in size
* hit, by the source's call; i = inactive; u = inconclusive; x = no result shown; [ ] = remark or other dose. In the library only some 8.7% were active in any assay of this set; here they are far more common. Unless noted, calls follow the shape of the dose curve; as a rule, active = well fitted curve in the direction sought with a large enough effect; inconclusive = small, poorly fitted or top-dose-only effect, or another doubt; inactive = no such curve, though single readings can be large; an effect the other way counts as inactive or inconclusive. Unless noted, % is scaled to controls: 0 for no effect and ±100 for the full control effect; potency is read from the fitted curve at half-maximal effect.

SMILES	AMA1 RON2 block	Pf growth 96h	Pf growth 48h	VACV Venus inh	Vaccinia mCherry
CCCC[n+]1ccn(C2=C([O-])c3ccccc3C(=O)/C2=N\S(=O)(=O)c2ccc(Cl)cc2)c1	-3%	3.7µM*	u	x	x
Cc1ccc(NC(=O)CCn2cnc3ccccc3c2=O)cc1	-17%	u	3%	0%	-9%
O=C(CSc1nnc(Cn2c(=O)sc3ccccc32)n1CCc1ccccc1)N1CCOCC1	3%	u	9.3µM*	x	x
CCn1ccnc1CN1CCc2c([nH]c3ccccc23)C1C(C)(C)C (configuration not stated)	-6%	32%	4.7µM*	-5%	-23%
COCCn1nnnc1C(C(C)C)N(Cc1cccnc1)Cc1cc2cc(OC)ccc2[nH]c1=O (configuration not stated)	-2%	23%	u	-12%	x
CCOC(=O)c1c(NC(=O)Cc2ccccc2)sc2c1CC(C)(C)NC2(C)C	-3%	0.93µM*	u	-25%	u
O=S(=O)(c1ccc(-c2ccon2)s1)N1CCCC1	-4%	19%	-7%	5%	-13%
COc1ccc(CCN2CCC(CNC(=O)c3cnn(-c4ccc(C)cc4)c3C3CCN(C(=O)OC(C)(C)C)CC3)CC2)cc1	x	x	x	11µM*	u
O=C(NCC1(N2CCOCC2)CCCCC1)c1ccc(Cl)c(S(=O)(=O)NCc2ccco2)c1	-9%	26%	6.6µM*	x	x
COc1ccc(NC(=O)/C(C#N)=C/c2cc(C)n(-c3ccc(F)cc3)c2C)cc1	x	x	x	-19%	17%
Cc1ccc(N(C)S(=O)(=O)c2nnc(NC(=O)C3CCCCC3)s2)cc1	x	x	x	-5%[7.34 µM]	-12%[7.34 µM]
CCN(CC)S(=O)(=O)c1ccc(C(=O)N2CCN(CCN3C(=O)c4cccc5cccc(c45)C3=O)CC2)cc1	x	2.9µM*	u	x	x
Cc1nc(Nc2nc(-c3ccccc3)cc(=O)[nH]2)nc2ccccc12	-3%	x	x	10µM*	10µM*
Cc1cc(C)c(NC(=O)C(=O)NCC(c2cccnc2)N2CCN(Cc3ccccc3)CC2)c(C)c1 (configuration not stated)	x	x	x	-23%	-4%
CCc1ccccc1NC(=O)CC(c1ccc(F)cc1)N1Cc2ccccc2C1=O (configuration not stated)	x	x	x	-8%	-21%
Cc1cc(C)c(NC(=O)NC2CCCCC2)c(C)c1	0%	6%	-3%	-2%	-20%
Cc1ccccc1NC(=O)c1c(NC(=O)c2ccncc2)sc2c1CCC(C(C)(C)C)C2 (configuration not stated)	x	x	x	-14%	-14%
C/C(=N\OCc1nc2ccccc2c(=O)n1/N=C/c1cc([N+](=O)[O-])ccc1O)c1ccccc1	87%	u	u	x	x
CO[C@@H]1[C@@H](OC2OC(C)C(OC3CC(C)(O)C(OC(=O)CC(C)C)C(C)O3)C(N(C)C)C2O)[C@@H](CC=O)C[C@@H](C)C(=O)/C=C\C2O[C@H]2C[C@@H](C)OC(=O)C[C@H]1OC(C)=O (some centres not stated)	x	0.76µM*	6.7µM*	u	-19%
Cc1ccccc1Nc1nc(N)nc(COC(=O)c2cccc(S(=O)(=O)N(C)c3ccccc3)c2)n1	-1%	5.9µM*	u	-12%	-18%
CCc1cccc(C)c1NC(=O)C1CCN(c2nn3c(=O)cc(C)nc3s2)CC1	8%	9.3µM*	-11%	-2%[7.34 µM]	-2%[7.34 µM]
COc1ccc(CN2CCNC(=O)C2CC(=O)NCc2ccc(C)s2)c(OC)c1 (configuration not stated)	12%	u	19%	x	x
O=C(C1CCCN(c2ncnc3c2nc2n3CCCCC2)C1)N1CCN(c2ccc(F)cc2)CC1 (configuration not stated)	-2%	u	9.3µM*	-21%	-5%
O=[N+]([O-])c1nn(-c2ccccc2)n(O)c1=NCCc1ccccc1	-21%	-6%	4.1µM*	u	-23%
CCOC(=O)C1CCN(S(=O)(=O)c2ccc3c(c2)CCCN3C(C)=O)CC1	0%	x	-8%	-6%	-12%
SMILES	AMA1 RON2 block	Pf growth 96h	Pf growth 48h	VACV Venus inh	Vaccinia mCherry
CC(NC(=O)C1CCOCC1)c1nnc2n1CCN(Cc1ccc(F)cc1)CC2 (configuration not stated)	x	x	x	-4%	-15%
O=c1cnnc(N/N=C/c2ccccn2)[nH]1	-4%	u	u	-20%	2.2µM*
O=c1oc2ccccc2c2c1C1O[C@](c3ccsc3)(Cc3c1ccc1ccccc31)O2	x	u	45%[5.75 µM]	x	x
CCOc1cccc(CNCCc2c(C)[nH]c3ccc(OC(F)(F)F)cc23)c1O	-5%	u	1.9µM*	10µM*	u
Cc1nn(S(=O)(=O)c2ccc(C(C)C)cc2)c(C)c1S(=O)(=O)N1CCCCCC1	x	x	x	6%	4%
COC(=O)c1cc2c(C)c(C)c3ccccn3c-2c1C(=O)OC	-5%	13µM*	x	8%	x
C/C(=C\c1ccc(Cl)cc1)C(=O)c1c(C)cc(C)[nH]c1=O	4%	u	4%	x	x
CCOc1cc(N2CCOCC2)c(OCC)cc1NC(=O)[C@H](C)N1C(=O)C2CC=CCC2C1=O (some centres not stated)	-25%	-2%	-6%	6%	-2%
CC(C)N(Cc1ccccc1)C(=O)Cn1ncc2c3ccccc3n(Cc3ccccc3)c2c1=O	x	x	x	-17%	-15%
CCOC(=O)c1[nH]c(C)c(C(=O)Nc2ccc(C)c(C)c2)c1C	-4%	5.9µM*	x	x	x
O=C(Cc1ccccc1)NCC(=O)N/N=C/c1ccc([N+](=O)[O-])s1	12%	5.2µM*	u	u	u
Cc1ccc2sc(N(CCCN(C)C)C(=O)c3ccc(S(=O)(=O)N(C)Cc4ccccc4)cc3)nc2c1C	u	12µM*	10µM*	u	-26%
CCOc1ccc(C(=O)/C=C/c2cn(CC(O)CN3CCc4ccccc43)c3ccccc23)cc1 (configuration not stated)	x	x	x	-19%	u
COc1cc2c(cc1OC)n(CC(=O)Nc1ccc(C)cc1C)c(=O)n1nc(-c3ccccc3)nc21	x	x	x	-1%	6%
Nc1nonc1-n1nnc(C(=O)N/N=C/c2ccccc2Cl)c1-c1ccc2c(c1)OCO2	9%	0.66µM*	2.9µM*	-17%	i
Cc1ccc(CNC(=O)C2CCN(S(=O)(=O)Cc3ccccc3)CC2)cc1	x	x	x	-2%	-10%
Cc1[nH]c2ccccc2c1/C=C/c1nc2ccccc2c(=O)n1-c1cccc([N+](=O)[O-])c1	3%	3.7µM*	2.1µM*	-13%	-27%
OC(Cn1c2ccccc2c2ccccc21)C[n+]1cccc2ccccc21 (configuration not stated)	-16%	3.3µM*	6.6µM*	x	x
O=C(Nc1ccc(C(=O)N2CCCC2)cc1)c1ccccc1	-4%	x	x	-2%	0%
Cc1onc(-c2ccccc2Cl)c1C(=O)Nc1ccc(-c2cn3cccnc3n2)cc1	-1%	u	10µM*	-15%	-10%
COc1cc(C(=O)NCC(c2ccco2)N2CCCC2)ccc1OCc1c(C)noc1C (configuration not stated)	40%	u	12µM*	x	x

Source: PubChem (National Center for Advancing Translational Sciences (NCATS))
